Key:
Format in all cases: functional
[1] = molecular target: Solute carrier family 2, facilitated glucose transporter member 1 (Homo sapiens) (UniProt P11166); experiment: ST_JUDE_LEISH: Cytotoxicity at 2uM final concentration against transgenic Leishmania Mexicana promastigotes LmGLUT1 that are glucose transport deficient and complemented with the human glucose transporter GLUT1. Activity is measured by DNA content using SYBR green in vitro
[2] = molecular target: Hexose transporter 1 (Plasmodium falciparum) (UniProt O97467); experiment: ST_JUDE_LEISH: Cytotoxicity at 2uM final concentration against transgenic Leishmania Mexicana promastigotes LmPfHT that are glucose transport deficient and complemented with the Plasmodium falciparum hexose transporter. Activity is measured by DNA content using SYBR green in vitro
[3] = molecular target: Glucose transporter (Leishmania mexicana) (UniProt O61059); experiment: ST_JUDE_LEISH: Cytotoxicity at 2uM final concentration against transgenic Leishmania Mexicana promastigotes LmGT2 that are glucose transport deficient and complemented with the L. Mexicana glucose transporter 2. Activity is measured by DNA content using SYBR green in vitro

Solute carrier family 2, facilitated glucose transporter member 1 (Homo sapiens), sequence (P11166 whole entry): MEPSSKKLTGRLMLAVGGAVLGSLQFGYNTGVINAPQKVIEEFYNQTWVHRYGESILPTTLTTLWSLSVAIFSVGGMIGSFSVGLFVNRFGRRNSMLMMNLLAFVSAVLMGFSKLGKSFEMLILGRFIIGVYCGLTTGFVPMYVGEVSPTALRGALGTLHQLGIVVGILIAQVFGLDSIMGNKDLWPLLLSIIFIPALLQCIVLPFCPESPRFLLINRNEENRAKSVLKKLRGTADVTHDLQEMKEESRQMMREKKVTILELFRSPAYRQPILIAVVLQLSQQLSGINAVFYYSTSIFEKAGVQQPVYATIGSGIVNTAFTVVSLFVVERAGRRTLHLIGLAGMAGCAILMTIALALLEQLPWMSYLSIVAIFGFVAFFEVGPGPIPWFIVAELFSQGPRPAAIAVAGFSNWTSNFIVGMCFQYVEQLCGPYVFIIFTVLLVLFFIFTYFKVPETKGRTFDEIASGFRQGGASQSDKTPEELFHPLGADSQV

O=C(NC1CCN(Cc2ccccc2)CC1)c1ccc(-c2nc3cc(Cl)c(Cl)cc3[nH]2)c(F)c1
inhibition [1]: 10.3%
inhibition [2]: 9.26%
inhibition [3]: 9.86%

CCc1ccccc1N1CCN(CCCC(=O)c2ccc(NC(=O)c3ccc(Cl)cc3)cc2)CC1
inhibition [1]: 3.6%
inhibition [2]: 3.75%
inhibition [3]: 4.09%

OCC1CCN(Cc2cccc(-c3cccc(-c4nc5cc(C(F)(F)F)ccc5[nH]4)c3)c2)CC1
inhibition [1]: 2.74%
inhibition [2]: 0.35%
inhibition [3]: 0.14%

O=C(CN1CCC(NCc2cnc(-c3ccc(Cl)cc3)[nH]2)CC1)N1CCc2ccccc21
inhibition [1]: -1.03%
inhibition [2]: 0.65%
inhibition [3]: 0.77%

Cn1cncc1C(=O)Nc1cccc(-c2ccc(-c3nc4cc(F)ccc4[nH]3)s2)c1
inhibition [1]: 3.18%
inhibition [2]: 3.3%
inhibition [3]: -0.1%

Cc1cc(C)n(-c2nc(Nc3cccc(C(F)(F)F)c3)nc(-n3nc(C)cc3C)n2)n1
inhibition [1]: -2.75%
inhibition [2]: -3.09%
inhibition [3]: -1.11%

CCC[C@@H]([C@@H](CC(C)C)C(=O)N[C@@H](CCCNc1nccc(C(F)(F)F)n1)C(=O)Nc1nccs1)N(O)C=O
inhibition [1]: 3.82%
inhibition [2]: 4.8%
inhibition [3]: 3.22%

C(=NN=c1cc[nH]c2ccccc12)c1ccncc1
inhibition [1]: 3.99%
inhibition [2]: 4.32%
inhibition [3]: 3.95%

O=c1cc(NCCCCNCc2cccc(Br)c2)[nH]c2ccccc12
inhibition [1]: 5.23%
inhibition [2]: 5.07%
inhibition [3]: 3.39%

O=C(Nc1cccc(CN2CCCN(Cc3ccc(O)cc3)CC2)c1)c1cccc(Cl)c1
inhibition [1]: 12.2%
inhibition [2]: 13.4%
inhibition [3]: 11.7%

COc1ccc(C=NN=c2cc(C)[nH]c3ccccc23)c2ccccc12
inhibition [1]: 8.8%
inhibition [2]: 6.92%
inhibition [3]: 2.26%

COc1ccc2nccc([C@@H](O)CN3CCC(NC(=O)c4ccc(OC)c(N)c4)CC3)c2c1
inhibition [1]: 14.9%
inhibition [2]: 16.7%
inhibition [3]: 11.5%

Cn1cccc1C(=O)NCC(CCNc1cc(=O)c2ccccc2[nH]1)NCc1cc(Br)cc(Br)c1 (stereo not drawn)
inhibition [1]: 0.88%
inhibition [2]: 2.6%
inhibition [3]: 1.58%

O=C(Nc1cccc(-c2ccc(CN3CCCC3)cc2)c1)c1cccc(F)c1
inhibition [1]: -0.49%
inhibition [2]: 1.18%
inhibition [3]: 0.62%

Cc1cc(C(=O)Nc2ccc3c(c2)CCN3C2CCN(Cc3ccc4nsnc4c3)C2)no1 (stereo not drawn)
inhibition [1]: 3.24%
inhibition [2]: 2.32%
inhibition [3]: 5.35%

CCOC(=O)c1cn(CC)c2cc(N(C)CCc3ccc(OC)c(OC)c3)c(F)cc2c1=O
inhibition [1]: 2.15%
inhibition [2]: 1.21%
inhibition [3]: 1.68%

From ChEMBL document CHEMBL3433997, “St. Jude Leishmania screening dataset” (2016)
